In PubChem BioAssay (NCI) one finds growth data, which are given here for eight compounds.

SMILES strings stand for the structures. Compounds without any hit were thinned out: in the full panel of roughly 83,000, 20% have a hit.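 The endpoint reported here, percent growth, reads 100 for growth as untreated, 0 for no net growth and -100 for all cells dead.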 Unmarked numbers belong to inactive results. Activity calls are given as the source filed them. The calls were made as follows: active = growth percent below 10; inactive = the rest.

Some test systems named below: NCI-H23 lung; NCI-H322M lung; HOP-62 NSCLC; NCI-H460 lung; HOP-92 NSCLC; NCI-H522 lung; A549/ATCC NSCLC; 786-0 renal; DU-145 prostate; K-562 leukemia; MALME-3M melanoma; MDA-MB-231 breast; RXF 393 renal; SF-268 CNS; SF-295 CNS; SF-539 CNS; UACC-257 melanoma; M14 melanoma; HCT-15 colon; COLO 205 colon.
Common to all, as to assay: NCI-60 one-dose screen, 48 h (100 = growth as untreated, 0 = no growth, -100 = all killed)
What all share (settings): 10 µM unless noted

Turning to `O=C(/C=C/c1ccc(Cl)cc1)c1ccc(Nc2nc(NCCO)nc(N3CCOCC3)n2)cc1`, the growth in the experiment with NCI-H23 lung was 94.8%; with NCI-H322M lung it was 90.8%; in the experiment with HOP-62 NSCLC it was 89.6%; in the experiment on NCI-H460 lung it was 98.1%; with HOP-92 NSCLC, 98.6%; in the experiment with NCI-H522 lung it was 87.2%. In addition, the growth in the experiment with A549/ATCC NSCLC is 68%; in the experiment with 786-0 renal, 90.6%; in the experiment with DU-145 prostate, 92.9%; in the experiment on K-562 leukemia it was 44.5%; with MALME-3M melanoma it was 99.5%; with MDA-MB-231 breast, 84.3%. Also, the growth is 71.3% in the experiment with RXF 393 renal; 82% in the experiment with SF-268 CNS; 94.5% with SF-295 CNS; 90.4% in the experiment on SF-539 CNS; 101% in the experiment with UACC-257 melanoma; 105% in the experiment with M14 melanoma. In addition, in the experiment on HCT-15 colon, the growth is 44.8%.
For `O=c1c2cc(F)ccc2sc2c(Nc3ccncc3)nc3ccccc3c12`, the growth with NCI-H23 lung is 45.9%; with NCI-H322M lung it was 81.4%; with HOP-62 NSCLC it was 34.7%; in the experiment with NCI-H460 lung, -76.7% (active); with HOP-92 NSCLC, 54.5%; in the experiment with NCI-H522 lung, 5.65% (active). In addition, the growth in the experiment with A549/ATCC NSCLC was -43.8% (active); in the experiment on 786-0 renal it was -79.8% (active); in the experiment on DU-145 prostate, 4.28% (active); in the experiment on K-562 leukemia, -47.1% (active); with MALME-3M melanoma it was 22%; in the experiment with MDA-MB-231 breast, -89.7% (active). Also, the growth with RXF 393 renal was -42% (active); in the experiment with SF-268 CNS, -10.4% (active); in the experiment with SF-295 CNS it was 101%; in the experiment with SF-539 CNS, 70.8%; in the experiment with UACC-257 melanoma, 113%; in the experiment on M14 melanoma, -27.2% (active). Further, the growth in the experiment on HCT-15 colon is -70.5% (active).
In the case of `C=C1C(=O)O[C@H]2[C@H]1CC/C(COC(=O)/C=C\C(=O)O)=C\CC[C@@]1(C)O[C@@H]21`, the growth in the experiment with NCI-H23 lung was 98.9%; with NCI-H322M lung it was 105%; in the experiment with HOP-62 NSCLC it was 99.2%; in the experiment with NCI-H460 lung, 107%; in the experiment on HOP-92 NSCLC it was 108%; in the experiment on NCI-H522 lung, 97.5%. Further, the growth was 105% in the experiment on A549/ATCC NSCLC; 109% in the experiment on 786-0 renal; 112% in the experiment on DU-145 prostate; 109% with K-562 leukemia; 99.8% with MALME-3M melanoma; 103% in the experiment with MDA-MB-231 breast. For the same compound, the growth with RXF 393 renal is 111%; with SF-268 CNS, 100%; in the experiment on SF-295 CNS, 96.7%; with SF-539 CNS, 93.2%; with UACC-257 melanoma, 99.8%; with M14 melanoma, 110%. Also, the growth with HCT-15 colon is 105%.
As to `COc1ccc(N2C(=O)CC(c3cc(OC)c(OC)c(OC)c3)C3C2=NC(=O)N3C)cc1` (centres undefined), the growth in the experiment with NCI-H23 lung is 110%; in the experiment with NCI-H322M lung, 105%; in the experiment with HOP-62 NSCLC it was 108%; with NCI-H460 lung, 108%; in the experiment with HOP-92 NSCLC, 105%; in the experiment with NCI-H522 lung, 97.5%. Also, the growth is 104% in the experiment with A549/ATCC NSCLC; 103% in the experiment on 786-0 renal; 101% with COLO 205 colon; 106% in the experiment on DU-145 prostate; 105% with MALME-3M melanoma; 109% in the experiment with MDA-MB-231 breast. The growth with SF-268 CNS was 100%; in the experiment on SF-295 CNS, 101%; in the experiment with SF-539 CNS it was 97.9%; in the experiment on UACC-257 melanoma, 98.2%; with M14 melanoma, 105%; in the experiment on HCT-15 colon, 102%.
With `COc1cc(C2C(C#N)=C(N)OC3=C2C(=O)c2ccccc2C3=O)cc(OC)c1OC` (centres undefined), the growth was 31.4% in the experiment with NCI-H23 lung; 48.1% in the experiment with NCI-H322M lung; 7.45% (active) in the experiment on HOP-62 NSCLC; 9.57% (active) in the experiment with NCI-H460 lung; 80.6% in the experiment with HOP-92 NSCLC; -18.6% (active) with NCI-H522 lung. Besides, the growth in the experiment on A549/ATCC NSCLC is 41%; with 786-0 renal, 35.6%; in the experiment with COLO 205 colon, 89%; in the experiment on DU-145 prostate, 25.1%; in the experiment with MALME-3M melanoma it was 47.8%; in the experiment on MDA-MB-231 breast, 36.4%. For the same compound, the growth in the experiment on SF-268 CNS was 39.5%; in the experiment with SF-295 CNS it was 23.2%; in the experiment on SF-539 CNS, -19.6% (active); in the experiment with UACC-257 melanoma, 50.5%; with M14 melanoma, 12.3%; with HCT-15 colon, 20.1%.
With `NCCNc1nc2ccccc2c2c(=O)c3cc(F)cc(Cl)c3sc12`, the growth in the experiment with NCI-H23 lung is 75.4%; in the experiment with NCI-H322M lung, -27.1% (active); in the experiment with HOP-62 NSCLC it was -51.7% (active); in the experiment with NCI-H460 lung it was -90% (active); with HOP-92 NSCLC, 40.8%; in the experiment with NCI-H522 lung, -44.8% (active). Further, the growth with A549/ATCC NSCLC was -72.9% (active); with 786-0 renal, -90.4% (active); with DU-145 prostate, -92.6% (active); in the experiment with K-562 leukemia, -62.7% (active); in the experiment on MALME-3M melanoma, 89.6%; with MDA-MB-231 breast, -79.2% (active). The growth with RXF 393 renal was 67%; with SF-268 CNS, -42.4% (active); with SF-295 CNS, 98.2%; with SF-539 CNS, 58.6%; in the experiment with UACC-257 melanoma, 103%; in the experiment on M14 melanoma it was -76.6% (active). In the experiment on HCT-15 colon, the growth is -83.4% (active).
For `CCCCCCCCCCCCCCn1cc(C2=C(c3coc4ccc(OC)cc34)C(=O)NC2=O)c2ccccc21`, the growth in the experiment with NCI-H23 lung was 96%; with NCI-H322M lung, 99.7%; in the experiment on HOP-62 NSCLC it was 103%; with NCI-H460 lung, 98.5%; in the experiment on HOP-92 NSCLC it was 107%; with NCI-H522 lung, 90.3%. In addition, the growth in the experiment with A549/ATCC NSCLC is 96.6%; in the experiment on 786-0 renal it was 97.6%; in the experiment on DU-145 prostate it was 102%; in the experiment on K-562 leukemia, 121%; in the experiment with MALME-3M melanoma, 107%; with MDA-MB-231 breast, 111%. The growth in the experiment with RXF 393 renal was 108%; with SF-268 CNS it was 98.8%; in the experiment on SF-295 CNS, 97.2%; in the experiment with SF-539 CNS, 103%; in the experiment on UACC-257 melanoma it was 96.8%; with M14 melanoma, 98.7%. Also, the growth in the experiment on HCT-15 colon was 88.1%.
In the case of `Cc1cccc(NC(=O)c2sc3nc4c(cc3c2N)CCCC4)c1C`, the growth was 30.2% in the experiment with NCI-H23 lung; 42.4% in the experiment on NCI-H322M lung; 26.4% with HOP-62 NSCLC; 6.76% (active) with NCI-H460 lung; 49.6% in the experiment on HOP-92 NSCLC; -6.44% (active) in the experiment on NCI-H522 lung. Further, the growth in the experiment with A549/ATCC NSCLC is 26.3%; with 786-0 renal, 34%; in the experiment with COLO 205 colon, -38% (active); with DU-145 prostate, 19.6%; in the experiment with MALME-3M melanoma, 45.7%; in the experiment with MDA-MB-231 breast it was 38.6%. The growth in the experiment with SF-268 CNS was 34.9%; in the experiment with SF-295 CNS, 6.95% (active); with SF-539 CNS, -12.2% (active); in the experiment with UACC-257 melanoma it was 66.3%; in the experiment on M14 melanoma it was 4.97% (active); in the experiment with HCT-15 colon, 16.2%.
